Screening results from PubChem.
Most compounds without a hit are left out; they make up all but 12% or so of the library.
HP1b chromo inh – HTS for Inhibitors of HP1-beta Chromodomain Interactions with Methylated Histone Tails; Chromobox protein homolog 1 (Homo sapiens), P83916; AID 540317, 2011; Potency, µM (series often up to 114 µM), for inactives: top-dose activity change, negative = inhibition, most hits filed as inhibitors; 390,000 tested, 0.56% active; AlphaScreen HP1-beta / biotin-H3K9me3 peptide binding; note: nearly all actives have a fitted effect of over 70% in size
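Compound inhibition of the preformed complex between 50 nM HP1-beta and 50 nM biotinylated H3K9me3 peptide was read by AlphaScreen. Buffer was PBS pH 7.4 with 0.01% Tween-20. Incubations ran 30 min at room temperature, with 10 ug/mL donor/acceptor beads.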
BAZ2B block – qHTS Assay for Inhibitors of BAZ2B; 360,000 tested, 4.4% active; Bromodomain adjacent to zinc finger domain protein 2B (Homo sapiens), Q9UIF8; Potency, µM (doses to about 114 µM), inactives show top-dose activity change, negative = inhibition, most hits filed as inhibitors; AlphaScreen BAZ2B-H3K14Ac peptide displacement; note: % is set by controls: 0 for no effect and ±100 for the full control effect; nearly all actives have a fitted effect of over 60% in size
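Compounds, titrated to a top concentration of 110 uM, were incubated 30 min at room temperature with preformed BAZ2B/acetyl-K14 H3 peptide complex (50 nM each). Proximity signal was measured by AlphaScreen after 20 min with beads.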
G9a inh – qHTS Assay for Inhibitors of Histone Lysine Methyltransferase G9a; G9a H3K9 monomethylation, AlphaScreen, 2 h; 350,000 tested, 8.8% active; Potency, µM (doses to about 102 µM), for inactives: top-dose activity, negative = inhibition, actives largely listed as inhibitors; note: % is set by controls: 0 for no effect and ±100 for the full control effect; nearly all actives have a fitted effect of over 75% in size
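Readings reflect AlphaScreen signal from monomethyl-H3K9 antibody detection. HMT at 20 nM; substrate b-H3K9 500 nM; cofactor SAM 20 uM; 2 h RT reaction; compounds tested as titrations in qHTS with 15 min preincubation.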
Sfp inh – qHTS Assay for Inhibitors of Bacillus subtilis Sfp phosphopantetheinyl transferase (PPTase). 4'-phosphopantetheinyl transferase ffp (Bacillus subtilis), Q9F4F7. AID 1490, 2009. 310,000 tested, 3.5% active. Potency, µM, for inactives: largest response in the series, negative = inhibition, most hits filed as inhibitors. Biochemical Sfp PPTase activity, qHTS;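 note: the enzyme is Sfp with the accession as filed and its product quenches rhodamine fluorescence; 0% = enzyme reaction without inhibitor and -100% = no enzyme wells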
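Sfp 15 nM + cpd, 15 min RT; start w/ rhodamine-CoA 5 uM, BHQ-2-YbbR 12.5 uM (final); 50 mM Hepes pH 7.6, 10 mM MgCl2, 0.01% NP-40, 0.01% BSA; read 525/598 nm at 0 and 30 min.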
PLK1 PBD block – qHTS for Inhibitors of PLK1-PDB (polo-like kinase 1 - polo-box domain): Primary Screen | Potency, µM, without a hit: max response, negative = inhibition, actives largely listed as inhibitors | 360,000 tested, 2.8% active | Plk1 PBD binding of FITC phosphopeptide, fluorescence polarization | Serine/threonine-protein kinase PLK1 (Homo sapiens), P53350; note: series mostly up to about 57 µM; % is set by controls: 0 for no effect and ±100 for the full control effect; nearly all actives have a fitted effect of over 65% in size
Target sequence (P53350 whole entry, looked up, the tested form may be a part): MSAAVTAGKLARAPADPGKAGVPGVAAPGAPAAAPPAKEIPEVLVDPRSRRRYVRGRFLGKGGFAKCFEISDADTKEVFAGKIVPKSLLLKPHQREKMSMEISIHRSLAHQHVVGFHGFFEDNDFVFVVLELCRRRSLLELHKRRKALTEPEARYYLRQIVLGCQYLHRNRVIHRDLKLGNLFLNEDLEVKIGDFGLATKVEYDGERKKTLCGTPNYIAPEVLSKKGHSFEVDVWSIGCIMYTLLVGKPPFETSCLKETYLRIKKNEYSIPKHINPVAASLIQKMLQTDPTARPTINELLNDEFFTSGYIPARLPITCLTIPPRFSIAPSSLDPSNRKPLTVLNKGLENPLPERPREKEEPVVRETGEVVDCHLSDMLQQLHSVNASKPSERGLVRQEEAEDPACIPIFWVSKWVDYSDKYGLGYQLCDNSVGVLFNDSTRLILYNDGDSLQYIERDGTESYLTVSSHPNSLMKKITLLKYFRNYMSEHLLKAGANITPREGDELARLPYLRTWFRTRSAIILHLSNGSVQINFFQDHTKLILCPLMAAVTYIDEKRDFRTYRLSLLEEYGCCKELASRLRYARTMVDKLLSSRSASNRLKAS
JMJD2A Tudor – qHTS Assay for Inhibitors of JMJD2A-Tudor Domain; AID 504339, 2011; Potency, µM (highest dose often 114 µM), for the others: at the top dose activity change, negative = inhibition, hits mostly inhibitors; AlphaScreen JMJD2A-Tudor / H3K4me3 peptide binding; Lysine-specific demethylase 4A (Homo sapiens), O75164; 390,000 tested, 4.4% active; note: % is set by controls: 0 for no effect and ±100 for the full control effect; nearly all actives have a fitted effect of over 50% in size
Active calls of the source: *; ? = inconclusive; nt = no result shown; ! = not confirmed by another sample; [ ] = another dose, or the depositor's remark. Calls come from the whole dose curve; as a rule, active = well fitted curve in the direction sought with a large enough effect; inconclusive = small, poorly fitted or top-dose-only effect, or another doubt; inactive = no such curve, though single readings can be large; an effect the other way counts as inactive or inconclusive. Potency is the fitted concentration of half-maximal effect.

SMILES	HP1b chromo inh	BAZ2B block	G9a inh	Sfp inh	PLK1 PBD block	JMJD2A Tudor
Cc1cc(C(=O)NNC(=O)CCCCC(=O)NNC(=O)c2cc(C)[nH]n2)n[nH]1	26%	7%	4µM*	79µM*	-4%	-15%
Cc1cc(C(=O)Nc2cccc3ccccc23)c(C)o1	-14%	-18%	14%	5%	-23%	-22%
N#CC1=C(N)SC(N)=C(C#N)C1c1cccc(O)c1	4%	?	?	79µM*	-5%	?
O=C(N/N=C\c1cccc([N+](=O)[O-])c1O)C1COc2ccccc2O1 (centres undefined)	11%	35µM*	-3%[59 µM]	15%	-5%	?
OCCN(CC#CC(O)(c1ccccc1)c1ccccc1)CCO	21%	?	32µM*	6%	-3%	-4%
O=C(COC(=O)c1ccc(O)cc1)Nc1ccc(S(=O)(=O)N2CCOCC2)cc1	24%	nt	nt	nt	1%	-11%
CCOc1ccc(NCc2cccn2-c2nnc(N3CCC(C(=O)NCCCN4C(C)CCCC4C)CC3)s2)cc1 (centres undefined)	-21%	40µM*	40µM*	-11%	?	56µM*
CC(C)OCCCNC(=O)c1sc(=S)n(C)c1N	?	-1%	14µM*	50µM*	30µM*	-35%
CCc1ccc(NC(=S)N(Cc2ccc(Cl)cc2)Cc2ccc(C(=O)O)cc2)cc1	-17%	-13%	-36%	18µM*	24µM*	-30%
COc1ccccc1/C=C/C=N/n1c(-c2ccccn2)n[nH]c1=S	8%	14µM*	1.6µM*	2%	-11%	8.9µM*
O=C(Cc1ccc(Cl)c(Cl)c1)NNC(=S)NCC1CCCO1 (centres undefined)	52%	0%	22%[0.501 µM]	11%	-29%	-18%
O=C(/C=C/c1ccco1)N/C(=C\c1ccco1)C(=O)NCCc1nc2ccccc2[nH]1	0%	?	45µM*	50µM*	-6%	?
N=C(N)n1c(N)nc2ccccc2c1=O	24%	9%	0%	-9%	-1%	2%
O=C(Nc1nnc(-c2cccs2)s1)C1CC1	16%	-4%	22µM*	-48%	-19%	-14%
CCOc1cc(C2C(C#N)=C(N)SC(N)=C2C#N)ccc1OCCN1CCOCC1	?	-31%	2.5µM*	-87%	27µM*	45µM*
Cc1noc(C)c1C(=O)N1CCC2(CC1)CN(c1ccccc1)C2	nt	nt	1%[12.7 µM]	-9%	nt	nt
CCCc1cc(C(=O)NNC(=S)Nc2cccc(C)c2)cs1	?	-24%	8.9µM*	9%	-16%	-25%
Cc1ccccc1Cn1c2ccccc2c2cnn(CC(=O)NCCc3ccccc3)c(=O)c21	12%	-2%	-5%[59 µM]	nt	nt	-7%
CCOc1cccc(-c2cc(-c3n[nH]c(=S)n3CC)c3ccccc3n2)c1	-16%	?	?	?	-20%	?
CCn1c(O)c(/C=C/C=C/C=Nc2ccccc2)sc1=S	?	?	14µM*	?	?	?
COc1cccc(C2Nc3ccc4ccccc4c3C3=C2C(=O)CCC3)c1O (centres undefined)	13%	3%	-18%	4%	5%	-8%
Cc1cc(-n2c(C)cc(C(=O)COc3cccnc3[N+](=O)[O-])c2C)no1	-12%	?	40µM*	nt	-7%	-23%
CCOC(=O)c1c(NC(=O)COc2ccc(CC)cc2)sc2c1CCCC2	43%	12%	-3%[59 µM]	nt	nt	14%
O=S(=O)(c1cccc(C(F)(F)F)c1)N1CCN(c2nc(-c3ccccc3)nc3ccccc23)CC1	25%	nt	nt	nt	nt	-10%
COc1ccccc1CNC(=O)c1ccc(CS(=O)(=O)c2ccc(C)cc2)o1	37%	?	-16%	12%	-19%	-19%
SMILES	HP1b chromo inh	BAZ2B block	G9a inh	Sfp inh	PLK1 PBD block	JMJD2A Tudor
Cc1ccc(NC(=O)c2cccc(S(=O)(=O)N3CCc4ccccc4C3)c2)nc1	23%	11%	3%[0.501 µM]	nt	-8%	-9%
Cc1c(N(C)S(=O)(=O)c2cccc(C(=O)NCC3CCCO3)c2)c(=O)n(-c2ccccc2)n1C (centres undefined)	13%	20%	-8%[0.501 µM]	nt	-8%	1%
C(=C\c1ccccc1)/CN1CCN(Cc2ccc3c(c2)OCO3)CC1	?	50µM*	nt	-36%	4%	1.3µM*
CCOC(=O)C1CCN(CC(=O)Nc2ccc(OC)c(Cl)c2)CC1	?	50µM*	10µM*	-14%	-12%	2.8µM*
CSc1nsc(N/N=C/c2ccccc2)c1C#N	17%	-24%	-45%	9%	-9%	-17%
CCNC(=S)N/N=C(\C)c1ccc2ccccc2c1OC(F)F	?	?	45µM*	0%	-13%	?
CCCCC(=O)NC(c1cccc([N+](=O)[O-])c1)c1ccc2cccnc2c1O (centres undefined)	49%	nt	nt	nt	2%	32µM*
CC1(C)CC[C@]2(C(=O)n3ccnc3)CC[C@]3(C)[C@H](C(=O)C=C4[C@@]5(C)C=C(C#N)C(=O)C(C)(C)[C@@H]5CC[C@]43C)[C@@H]2C1	7%	nt	nt	nt	1.7µM*	?
O=C1CN(C(=O)COC(=O)/C=C/c2ccc(S(=O)(=O)N3CCOCC3)cc2)c2ccccc2N1	33%	-14%	-38%	-1%	-1%	-4%
O=[N+]([O-])c1ccc(S(=O)(=O)Nc2nnc(C(F)(F)F)s2)cc1	37%	-30%	45µM*	14%	-17%	-27%
COc1ccc(C(=O)n2nc(-c3ccco3)nc2SC)cc1OC	16%	-34%	20µM*	?	?	?
O=C(COc1ccc(Cl)cc1)N(Cc1ccc(F)cc1)C1CCS(=O)(=O)C1 (centres undefined)	64%	-10%	18%	2%	-14%	-18%
Clc1ccc(-c2nc3nc4ccccc4nc3n2Cc2ccco2)cc1	67%	-24%	-40%[59 µM]	7.1µM*	-16%	-14%
Cc1ccc(NC(=O)C(=O)NNC(=O)c2cccs2)cc1	38%	-24%	4µM*	16%	2%	-9%
COc1ccc(S(=O)(=O)Nc2c(C(=O)O)[nH]c3ccc(OC)cc23)c(OC)c1	45µM*	45µM*	2.2µM*	25µM*	15µM*	18µM*
COc1cc2ncnc(NCc3ccccc3F)c2cc1OC	22%	-4%	?	5%	9%	-19%
O=C(O)CCn1c(-c2ccccc2)cc2c1CCCC2=O	29%	-2%	50µM*	-16%	-3%	-18%
COc1ccc(C(NC(=O)c2ccco2)c2ccc(OC)c(OC)c2)cc1OC	26%	10%	4%	4%	1%	-6%
CC(=O)OCCN(C)c1cc(SC(C)C)c2nonc2c1[N+](=O)[O-]	-1%	?	50µM*	-27%	?	?
C=CCNC(=S)Nc1c(C(=O)OC)[nH]c2cc(OC)ccc12	34%	-22%	11µM*	-4%	-18%	?
